According to PubChem BioAssay (NCI):
This is part of a sample that, as a whole, favours compounds with a hit. Of some 79,000 tested, about 15% had one in any assay. The source made the active and inactive calls. Rule as the data show it: active = growth inhibition above about 70%; inactive = the rest.

Columns and labels:
[1] = NCI Yeast Anticancer Drug Screen. Data for the rad52 strain (AID 147);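 also: 0% = growth of vehicle-treated control cultures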; details: S. cerevisiae rad52 mutant growth inhibition, active compounds read high
In short: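 The repair-mutant yeast strain was incubated with compounds, then growth was read and inhibition derived relative to vehicle.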

[2] = NCI Yeast Anticancer Drug Screen. Data for the wt1 strain (AID 149);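 also: 0% = growth of vehicle-treated wt1 cultures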; details: S. cerevisiae wt1 strain (SPY 50644) growth inhibition, active compounds read high
In short: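 Growth inhibition read against vehicle controls after compound exposure of the wt1 yeast strain.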

[3] = NCI Yeast Anticancer Drug Screen. Data for the rad50EPP+ strain (AID 151);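 also: 0% = growth of vehicle-treated control cultures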; details: S. cerevisiae rad50 mutant strain, active compounds read high
In short: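 Vehicle-normalised growth inhibition; rad50EPP+ yeast strain, altered in DNA damage repair, compound-treated.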

[4] = NCI Yeast Anticancer Drug Screen. Data for the mgt1 strain (AID 153); details: S. cerevisiae mgt1 mutant growth inhibition, active compounds read high
In short: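 Vehicle-normalized growth inhibition is determined in mgt1 yeast, a strain selected for a defined alteration in DNA repair or cell cycle control.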

[5] = NCI Yeast Anticancer Drug Screen. Data for the rad50 strain (AID 155);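 also: 0% = growth of vehicle-only cultures of the same strain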; details: S. cerevisiae rad50 strain growth inhibition, active compounds read high
In short: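 Readout: growth inhibition relative to vehicle-treated cultures. Compound exposure was carried out in a genetically defined yeast strain deficient in DNA damage repair.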

[6] = NCI Yeast Anticancer Drug Screen. Data for the mec2-1 strain (AID 157); details: S. cerevisiae mec2-1 strain, active compounds read high
In short: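 Mutant yeast (mec2-1) grown with compound; growth inhibition relative to vehicle control reported.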

[7] = NCI Yeast Anticancer Drug Screen. Data for the sgs1 mgt1 strain (AID 161);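 also: 0% = growth of cultures given vehicle only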; details: S. cerevisiae sgs1 mgt1 strain, active compounds read high
In short: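 Compounds are added to genetically altered yeast, and growth is compared with cultures given vehicle alone to give percent inhibition.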

[8] = NCI Yeast Anticancer Drug Screen. Data for the CLN2oe strain (AID 163);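 also: 0% = growth of vehicle-only control cultures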; details: S. cerevisiae CLN2oe strain, active compounds read high
In short: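 Compounds are applied to yeast harbouring a defined cell-cycle control change; reduced growth compared with vehicle-treated controls gives the value.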

[9] = NCI Yeast Anticancer Drug Screen. Data for the cln2 rad14 strain (AID 165);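 also: 0% = growth equal to vehicle treated cultures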; details: S. cerevisiae cln2 rad14 strain, active compounds read high
In short: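 Readout is yeast growth inhibition versus vehicle-treated controls, using a strain with cln2 and rad14 alterations exposed to compound.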

[10] = NCI Yeast Anticancer Drug Screen. Data for the bub3 strain (AID 167); details: S. cerevisiae bub3 mutant strain, active compounds read high
In short: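 Readout: yeast growth inhibition, expressed relative to vehicle-only wells. The test organism is a mutant strain from a panel with lesions in DNA repair or checkpoint genes.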

[11] = NCI Yeast Anticancer Drug Screen. Data for the wt2 strain (AID 169);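 also: 0% = growth of vehicle-treated yeast cultures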; details: S. cerevisiae wt2 strain growth inhibition, active compounds read high
In short: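 Against vehicle-treated controls, the growth of yeast exposed to each compound was compared, and the inhibition was recorded.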

[12] = NCI Yeast Anticancer Drug Screen. Data for the mlh1 strain (AID 171);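 also: 0% = growth of vehicle-treated control cultures of the same strain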; details: S. cerevisiae mlh1 strain growth inhibition, active compounds read high
In short: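 Measured: yeast growth. Reference: vehicle-treated controls. Organism: strain with a defined alteration affecting DNA damage repair or cell cycle control, treated with compound.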

[13] = NCI Yeast Anticancer Drug Screen. Data for the sgs1 strain (AID 173);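 also: 0% = growth of vehicle-only control cultures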; details: S. cerevisiae sgs1 mutant, active compounds read high
In short: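 Each compound was added to cultures of the altered yeast strain. Growth was recorded, and inhibition was derived by comparison with vehicle controls.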

[14] = NCI Yeast Anticancer Drug Screen. Data for the mlh1 rad18 strain (AID 175); details: S. cerevisiae mlh1 rad18 strain growth inhibition, active compounds read high
In short: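 Genetically defined yeast (DNA repair-deficient) exposed to compounds; growth inhibition determined relative to vehicle.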

[15] = at 5.0 µM (retest, dose inferred, filed as 0.5)
[16] = at 50.0 µM (retest, dose inferred, filed as 5.0)

Measured: growth inhibition

O=C(NC(=S)Nc1ccccn1)c1ccccc1
inactive: [1]; at 1.2 µM -30% | [1]; at 3.7 µM -43% | [1]; at 11.0 µM -35% | [1]; at 33.0 µM -28% | [1]; at 100.0 µM -22% | [2]; at 1.2 µM -26% | [2]; at 3.7 µM -36% | [2]; at 11.0 µM -32% | [2]; at 33.0 µM -19% | [2]; at 100.0 µM -24% | [3]; at 1.2 µM -30% | [3]; at 3.7 µM -51% | [3]; at 11.0 µM -69% | [3]; at 33.0 µM -53% | [3]; at 100.0 µM 25% | [4]; at 1.2 µM -62% | [4]; at 3.7 µM -40% | [4]; at 11.0 µM -58% | [4]; at 33.0 µM -41% | [4]; at 100.0 µM -22% | [5]; at 1.2 µM -12% | [5]; at 3.7 µM -9% | [5]; at 11.0 µM -19% | [5]; at 33.0 µM -30% | [5]; at 50.0 µM 28.7% | [5]; at 100.0 µM -14% | [6]; at 1.2 µM -73% | [6]; at 3.7 µM -55% | [6]; at 11.0 µM -51% | [6]; at 33.0 µM -54% | [6]; at 50.0 µM 25.1% | [6]; at 100.0 µM -50% | [7]; [15] -21% | [7]; [16] 50% | [7]; at 50.0 µM 60.5% | [8]; at 1.2 µM -4% | [8]; at 3.7 µM -15% | [8]; at 11.0 µM -11% | [8]; at 33.0 µM -23% | [8]; at 100.0 µM -15% | [9]; [15] 36% | [9]; [16] 10% | [9]; at 50.0 µM -9.05% | [10]; at 1.2 µM -19% | [10]; at 3.7 µM -22% | [10]; [15] 13% | [10]; at 11.0 µM -13% | [10]; at 33.0 µM 5% | [10]; [16] 57% | [10]; at 50.0 µM 63% | [10]; at 100.0 µM 19% | [11]; at 1.2 µM -32% | [11]; at 3.7 µM -32% | [11]; at 11.0 µM -38% | [11]; at 33.0 µM -27% | [11]; at 100.0 µM -20% | [12]; at 1.2 µM -38% | [12]; at 3.7 µM -34% | [12]; at 11.0 µM -26% | [12]; at 33.0 µM -40% | [12]; at 100.0 µM -37% | [13]; at 1.2 µM -54% | [13]; at 3.7 µM -71% | [13]; at 11.0 µM -47% | [13]; at 33.0 µM -36% | [13]; at 100.0 µM -31% | [14]; at 50.0 µM 19.2%
active: [5]; [15] 97% | [5]; [16] 100% | [6]; [15] 100% | [6]; [16] 100% | [14]; [15] 100% | [14]; [16] 100%
